# Screening data: PubChem, several laboratories
# PLK1 inh: blocks human PLK1 kinase activity; P53350; recombinant PLK1 kinase, TR-FRET peptide phosphorylation; inhibition, % at 10 µM; 0.53% of 97,000 active;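 active means inhibition of 50% or more in the single-concentration screen; inactive means inhibition below 50%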;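 further: 0% = DMSO max control and 100% = H-89 dihydrochloride min control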
# Cav32 inh: blocks human Cav3.2 T-type calcium channel; Cav3.2-expressing cells, Fluo-4 calcium fluorescence FDSS; active compounds read low; O95180; B-score at 10 µM; 4% of 100,000 active;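 active means single-dose well whose peak fluorescence ratio is a statistical outlier from its plate by either plate-standardised score or position-corrected B-score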
# sdo1 growth: compounds rescuing growth of sdo1-depleted yeast, bone marrow failure model; S. cerevisiae sdo1-depleted JHY4D growth rescue, OD600 30 h; active compounds read high; pdr5 snq2 efflux-pump mutant strain; 0.21% of 140,000 active; z-score at 10 µM;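 active means z-score above 3 at both the 24 hr and the 30 hr optical density reads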;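 further: z-score against mean and SD of all compound wells on the same plate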
# PTK2B oligo ant: blocks oligomerization of human Pyk2 in cells. AID 1347419. Q293 cells, Pyk2 FERM NanoBiT luminescence; active compounds read low. Q14289. 0.83% of 99,000 active. z-score (the deposit names both 25 µM and 10 µM);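 active means Z-score of -3 or lower, scaled per plate to the spread of control and sample wells; inactive means z-score above -3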;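 further: negative z-score means lost luminescence so less FERM oligomerization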
# Target sequence (Q14289 whole entry, looked up): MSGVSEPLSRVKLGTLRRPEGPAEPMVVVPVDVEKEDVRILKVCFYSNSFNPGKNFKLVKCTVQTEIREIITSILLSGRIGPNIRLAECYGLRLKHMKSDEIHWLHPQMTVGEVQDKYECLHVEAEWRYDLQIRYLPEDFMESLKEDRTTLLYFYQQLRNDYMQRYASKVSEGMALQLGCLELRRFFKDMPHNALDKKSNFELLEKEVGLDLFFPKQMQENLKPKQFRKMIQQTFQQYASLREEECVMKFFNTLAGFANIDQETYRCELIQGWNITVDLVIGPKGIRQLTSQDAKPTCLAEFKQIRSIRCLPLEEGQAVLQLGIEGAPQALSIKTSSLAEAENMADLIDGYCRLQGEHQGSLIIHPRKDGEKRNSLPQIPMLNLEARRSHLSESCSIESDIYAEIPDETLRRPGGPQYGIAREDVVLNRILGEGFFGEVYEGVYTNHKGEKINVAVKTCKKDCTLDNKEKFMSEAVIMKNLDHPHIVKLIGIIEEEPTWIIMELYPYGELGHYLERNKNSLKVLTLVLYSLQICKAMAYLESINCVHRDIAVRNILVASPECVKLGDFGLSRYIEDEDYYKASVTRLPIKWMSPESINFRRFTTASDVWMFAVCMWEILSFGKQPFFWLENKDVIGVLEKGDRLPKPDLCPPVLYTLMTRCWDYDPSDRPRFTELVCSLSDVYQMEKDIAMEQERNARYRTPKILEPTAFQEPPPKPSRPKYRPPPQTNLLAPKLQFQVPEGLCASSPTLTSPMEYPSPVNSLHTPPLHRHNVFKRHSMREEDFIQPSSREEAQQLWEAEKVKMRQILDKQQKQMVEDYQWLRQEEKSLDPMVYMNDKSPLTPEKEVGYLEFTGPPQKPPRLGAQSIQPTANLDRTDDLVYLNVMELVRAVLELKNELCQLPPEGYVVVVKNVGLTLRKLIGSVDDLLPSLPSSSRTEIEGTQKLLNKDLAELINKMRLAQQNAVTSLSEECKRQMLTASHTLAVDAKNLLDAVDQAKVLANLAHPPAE
# Plk1 PBD FP: inhibitors of human Plk1 polo box domain binding; P53350; Plk1 PBD phosphopeptide binding, fluorescence polarization; inhibition, %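 (tested at about 20 µM)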; 0.13% of 97,000 active; in the data active means inhibition above about 34%, passing the limit was not always enough
# hDAT+cocaine: human DAT dopamine uptake with cocaine, either direction; 1.3% of 110,000 active; Q01959; LLC-PK1 hDAT cells, [14C]-dopamine uptake with cocaine IC80; actives deviate in either direction; AID 449768; B-score at 10 µM;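 active means Z score or B-score, a plate-position-corrected score, falls beyond the plate's 99.7% confidence bounds, in either direction; inactive means both scores lie inside the 99.7% bounds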;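 further: scored against the spread of the other compound wells on the same plate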
# * hit, by the source's call; / = not tested or not shown; ! = repeats disagree. Hits are enriched below; roughly 4.7% of the tested compounds scored in any of these assays.
SMILES,PLK1 inh,Cav32 inh,sdo1 growth,PTK2B oligo ant,Plk1 PBD FP,hDAT+cocaine
N#Cc1c(NC(=O)CSc2n[nH]c(Cc3ccccc3)n2)oc(-c2ccccc2)c1-c1ccccc1,-8,-6.4*,0.3,-2.2,-13,0.67
COCCn1c(=NC(=O)C(C)(C)C)sc2cc([N+](=O)[O-])ccc21,/,/,-0.61,/,/,/
CCS(=O)(=O)N1CCC(C(=O)NCc2ccc(F)cc2Cl)CC1,-7,1.6,0.43,0.29,1,-1.2
Cc1cc(C)c2c(-n3cccc3)c(C(=O)NNS(=O)(=O)c3ccc(Cl)cc3)sc2n1,-4,-5.1*,-1.7,-0.71,-14,2.6
CCOC(=O)c1c(NC(=O)c2cc3n(n2)C(C(F)(F)F)CC(c2cccs2)N3)sc(C)c1C (stereo not given),/,/,-0.12,/,/,/
CCn1c(SCC(=O)Nc2nc3ccccc3s2)nnc1-c1ccc(OC)cc1,-12,/,-0.24,0.94,-3,0.034
Cc1[nH]nc2c1C(Cc1ccccc1)C(C#N)=C(N)O2 (stereo not given),-10,0.9,-0.46,0.28,-1,0.89
COc1nc(N)c(S(=O)(=O)c2ccccc2C)cc1C#N,-6,-3.9*,0.23,-0.46,-17,0.31
CCn1c(CNC(=O)COc2ccc(C(C)C)cc2)nnc1SCC(=O)Nc1ccccc1C(C)C,0,-2.3,0.57,-2.4,21,2.4*
COc1ccc(C2=CC3=C(Br)C(=O)C(C)(OC(=O)c4cnc5ccccc5n4)C(=O)C3=CO2)cc1 (stereo not given),/,0.019,/,/,/,-0.42
CCN1CCc2c(C#N)c(NCc3ccccc3)nc(N(CC)CC)c2C1,-22,-4.2*,-1.8,-1.1,-16,1.2
O=C(OCc1ccccc1)c1cccc(-c2nnn(Cc3ccccc3)n2)c1,-10,-4.1*,0.4,-0.18,-23,0.03
CC1=C(C(=O)Nc2ccccc2)C(c2ccccc2)N2C(=O)CSC2=N1 (stereo not given),-1,-11*,0.35,0.8,9,-0.66
CN1CCN(c2cc(=O)n(Cc3ccc(F)cc3)c(=O)[nH]2)CC1,-4,1.6,-0.07,/,-8,-0.41
Cn1c(=O)c2c(nc(NCc3ccc4c(c3)OCO4)n2Cc2ccccc2)n(C)c1=O,-2,-6*,-0.99,-1.7,-16,-0.11
N#CC(C#N)=C1C=CC=CN1/C(=C\c1ccco1)C(=O)c1ccccc1,/,/,-0.88,/,/,/
CCOC(=O)c1ccc(NC(=S)NC(=O)COc2ccccc2)cc1,/,/,0.08,/,/,/
COCCOC(=O)c1[nH]c2c(c1C)C(=O)CC(c1cc(OC)ccc1OC)C2 (stereo not given),/,-0.00023,0.18,/,/,-0.045
O=C(O)c1ccc(CSc2nnc(SCc3ccccc3)s2)cc1,-14,-6.6*,0.28,-0.52,-13,-0.42
COc1ccccc1NC(=S)NC1CCC(CC2CCC(NC(=S)Nc3ccccc3OC)CC2)CC1 (stereo not given),/,/,-1.1,/,/,/
CCCCCCN(C(=O)CCCCCN1C(=O)NC(c2ccccc2)C(C(=O)OCc2ccccc2)=C1C)C(C(=O)NCCCC)c1ccc(OCC(=O)OC)c(C(=O)OC)c1 (stereo not given),/,-1.8,/,/,/,0.27
CC(=O)N(C)c1ccc(NC(=O)c2ccccc2C(=O)O)cc1,-4,-0.065,-0.28,0.38,1,-1.1
CCCCCCNCc1c(F)cccc1Cl,/,/,0.47,/,/,/
CCc1ccc(N/C(SCc2ccccc2C)=C(/C#N)C(=O)NCc2ccco2)cc1,-13,-5.4*,-0.1,-0.45,-11,2.1
CCn1c(C)cs/c1=N\C(=S)Nc1ccccc1C,/,/,-0.79,/,/,/
SMILES,PLK1 inh,Cav32 inh,sdo1 growth,PTK2B oligo ant,Plk1 PBD FP,hDAT+cocaine
Cc1ccc([N+](=O)[O-])cc1N=C(c1ccc([N+](=O)[O-])cc1)N1CCOCC1,/,/,-0.46,/,/,/
CSCCC(NS(=O)(=O)c1ccc(Cl)cc1)C(=O)OCC(=O)NC1CCCCC1 (stereo not given),-9,-3.3,1.5,1.8,30,3.2*
CCN(CC)S(=O)(=O)c1ccc(C)c(NC(=O)COC(=O)c2ccc(C)c(S(=O)(=O)N3CCOCC3)c2)c1,-6,-4.2*,0.51,0.28,-13,0.01
CCCc1nc2ccccc2n1CCOc1ccccc1,-8,-5.3*,-1.6,-0.07,12,/
COc1cc2c(cc1NC(=O)CN(C)Cc1nc3ccccc3c(=O)[nH]1)oc1ccccc12,/,-0.15,-1.9,-3.4*,/,1.1
Cc1nc(-c2cccc(S(=O)(=O)N3CC(C)CC(C)C3)c2)cs1 (stereo not given),0,-2.6,-1.3,-3*,-11,0.38
Cc1cccc(NC(=S)NNC(=O)c2csc(C(C)C)c2)c1,-5,-5.5*,-0.46,-0.72,-4,0.63
COc1ccc(N(CC(=O)Nc2ccc(C)c(C)c2)S(=O)(=O)c2c(C)n[nH]c2C)cc1,1,/,0.12,-3.3*,-15,/
